Screens (PubChem)
An excerpt weighted towards active compounds, which were near 8.7% of everything screened.
G9a inh – blocks human histone lysine methyltransferase G9a; G9a H3K9 monomethylation, AlphaScreen, 2 h; Potency, µM (doses to about 102 µM), for inactives: top-dose activity, negative = inhibition, most hits filed as inhibitors; 350,000 compounds, 8.8% hits; note: % is set by controls: 0 for no effect and ±100 for the full control effect; nearly all actives have a fitted effect of over 75% in size
Target sequence (Q96KQ7 913-1193 limits assumed): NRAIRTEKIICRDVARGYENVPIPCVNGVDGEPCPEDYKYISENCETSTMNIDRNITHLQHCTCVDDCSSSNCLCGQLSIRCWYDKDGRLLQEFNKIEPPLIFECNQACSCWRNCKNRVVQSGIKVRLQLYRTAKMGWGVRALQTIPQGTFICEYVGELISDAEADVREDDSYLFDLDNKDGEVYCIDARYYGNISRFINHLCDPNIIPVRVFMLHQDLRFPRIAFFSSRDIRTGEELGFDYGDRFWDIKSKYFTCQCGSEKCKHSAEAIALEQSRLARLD
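Using a bead-based AlphaScreen, monomethylated H3K9 product from 2 h room-temperature reactions (G9a 20 nM, peptide 500 nM, SAM 20 uM) was detected with 0.5 ug/mL rabbit anti-H3K9me1 antibody.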
HP1b binding inh – inhibitors of HP1-beta chromodomain binding to methylated histone tails. 390,000 compounds, 0.56% hits. Potency, µM (titrated, usually from 114 µM), for the others: at the highest dose activity change, negative = inhibition, most hits filed as inhibitors. AID 540317. AlphaScreen HP1-beta / biotin-H3K9me3 peptide binding; note: nearly all actives have a fitted effect of over 70% in size
Target sequence (P83916 whole entry, looked up): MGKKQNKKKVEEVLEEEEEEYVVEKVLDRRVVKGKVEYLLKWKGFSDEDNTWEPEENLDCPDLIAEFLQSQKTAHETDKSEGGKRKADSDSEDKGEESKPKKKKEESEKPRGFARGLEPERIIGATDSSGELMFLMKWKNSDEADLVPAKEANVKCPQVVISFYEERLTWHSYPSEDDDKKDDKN
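Compound inhibition of the preformed complex between 50 nM HP1-beta and 50 nM biotinylated H3K9me3 peptide was read by AlphaScreen. Buffer was PBS pH 7.4 with 0.01% Tween-20. Incubations ran 30 min at room temperature, with 10 ug/mL donor/acceptor beads.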
JMJD2A Tudor inh – blocks the human JMJD2A Tudor domain. Potency, µM (doses to about 114 µM), inactives show at the highest dose activity change, negative = inhibition, hits mostly inhibitors. AlphaScreen JMJD2A-Tudor / H3K4me3 peptide binding. 390,000 compounds, 4.4% hits; note: % is set by controls: 0 for no effect and ±100 for the full control effect; nearly all actives have a fitted effect of over 50% in size
12-LOX inh – ALOX12 (human) lipoxygenase inhibition; 580,000 compounds, 1.1% hits; purified 12hLO, xylenol orange hydroperoxide absorbance; Potency, µM (highest dose often 108 µM), for the others: at the highest dose activity change, negative = inhibition, most hits filed as inhibitors; AID 1671190; P18054; note: % is set by controls: 0 for no effect and ±100 for the full control effect
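Purified human 12hLO at 150 nM in 25 mM Hepes, 0.01% Triton X-100, pH 7.0, preincubated 15 min at room temperature with compound. Reaction started with 40 uM arachidonic acid, 30 min at room temperature. Hydroperoxide measured by Fe-xylenol orange, 573/405 nm absorbance ratio.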
Sfp inh – inhibitors of Bacillus subtilis Sfp phosphopantetheinyl transferase | Q9F4F7 | Biochemical Sfp PPTase activity, qHTS | Potency, µM, without a hit: largest response in the series, negative = inhibition, most hits filed as inhibitors | 310,000 compounds, 3.5% hits | AID 1490;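 note: the enzyme is Sfp with the accession as filed and its product quenches rhodamine fluorescence; 0% = enzyme reaction without inhibitor and -100% = no enzyme wells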
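Reaction rates are the 30-min fluorescence difference (ex 525, em 598 nm) in wells containing 15 nM Sfp, 5 uM rhodamine-CoA and 12.5 uM BHQ-2-YbbR at pH 7.6 with 10 mM MgCl2.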
BAZ2B block – inhibitors of human BAZ2B bromodomain | 360,000 compounds, 4.4% hits | Q9UIF8 | Potency, µM (series often up to 114 µM), for the others: at the highest dose activity change, negative = inhibition, usual class: inhibitors | AlphaScreen BAZ2B-H3K14Ac peptide displacement; note: % is set by controls: 0 for no effect and ±100 for the full control effect; nearly all actives have a fitted effect of over 60% in size
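Protein-peptide AlphaScreen: BAZ2B 50 nM, b-H3K14Ac 50 nM, 1x PBS pH 7.4 + 0.01% Tween-20. Preincubation 30 min RT; cpd 30 min RT (top 110 uM); beads 20 min RT, light-protected.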
Numbers without * were called inactive; ? = inconclusive; · = not tested or not shown; [ ] = another dose, or the depositor's remark. Calls come from the whole dose curve; as a rule, active = well fitted curve in the direction sought with a large enough effect; inconclusive = small, poorly fitted or top-dose-only effect, or another doubt; inactive = no such curve, though single readings can be large; an effect the other way counts as inactive or inconclusive. Potency is the fitted concentration of half-maximal effect.

SMILES	G9a inh	HP1b binding inh	JMJD2A Tudor inh	12-LOX inh	Sfp inh	BAZ2B block
CCOc1cc(C(=O)OCC(N)=O)cc(OCC)c1OCC	·	·	·	-18.9%	·	·
CC(C)(C)NC(=O)Nc1ccc(Cn2cc(C(F)(F)F)ccc2=O)cc1	8.3%	-4.7%	31.6µM*	0.1%	17.2%	2.4%
COc1cccc(CNCc2ccc(OC)c3ccccc23)c1OC	7.1%[2.33 µM]	39.8µM*	3.16µM*	?	-21.5%	20µM*
COc1ccccc1C1(CC(=O)Nc2nccs2)CCOC(C(C)C)C1 (stereo unspecified)	2.7%	1.3%	-21.8%	0.0%	2.7%	-8.5%
Cc1ccc(Sc2c(C)nn(-c3ccccc3)c2OC(=O)C(C)(C)C)cc1	10µM*	109.3%	25.6%	?	·	16.8%
O=S(=O)(c1ccccc1)N1CC=C(c2ccccc2)CC1	-3.5%	58.5%	2.7%	0.0%	-4.3%	-1.0%
O=C(c1cn2ccsc2n1)N1CC[C@@H](c2ccc3c(c2)OCO3)[C@H](O)C1	·	·	·	3.4%	·	·
CCN1CCN(Cc2ccc(NC(=O)c3ccc(C)c(NC(=O)c4cc(-c5ccc(Br)cc5)n[nH]4)c3)cc2C(F)(F)F)CC1	?	-12.3%	?	?	79.4µM*	?
CCc1cc(=O)n(CC(=O)Nc2cc(C)cc(C)c2)c(N2CCOCC2)n1	·	·	·	0.9%	·	·
C=CCNC(=O)c1ccccc1NC(=O)C1CCN(S(=O)(=O)c2ccc(SC)cc2)CC1	10.0%	-3.0%	-7.0%	?	-6.8%	50.1µM*
Cc1ccccc1Nc1nc(N)nc(COC(=O)/C=C/c2ccco2)n1	50.1µM*	9.6%	-26.1%	-10.3%	-29.0%	?
CN(C)C(=O)c1ccc(CC2CCN(C(=O)CC3CCCCC3)CC2)cc1	·	·	·	38.4%	·	·
COc1ccc(OC(=O)C(C)N2C(=O)c3ccccc3C2=O)cc1 (stereo unspecified)	-1.0%	58.1%	2.8%	-5.0%	18.3%	-0.1%
OCCN(Cc1ccccc1)Cc1ccc(Cl)cc1Cl	7.08µM*	?	3.55µM*	?	-20.0%	?
O=C(NCCc1ccccc1)c1nc2nc(-c3cccs3)cc(C(F)(F)F)n2n1	-44.5%[59 µM]	50.3%	?	3.8%	?	50.1µM*
C=CCc1cc(/C=C2\NC(=O)NC2=O)cc(OCC)c1OCc1ccc(F)cc1	·	·	·	-13.8%	·	·
CCC(C)C(=O)N1c2ccccc2C(=C2SC(C(=O)OC)=C(C(=O)OC)S2)C(=S)C1(C)C (stereo unspecified)	?	?	8.91µM*	-1.9%	50.1µM*	8.91µM*
NC(=S)N/N=C/c1ccc(-n2nncc2-c2ccc(Cl)cc2)cc1	44.7µM*	-9.2%	?	·	-2.3%	?
CC(C)=CC1C(C(=O)NCC2CN(CC(C)C)CCO2)C1(C)C (stereo unspecified)	·	·	·	7.0%	·	·
CCn1ccnc1CNCc1cn(-c2cc(C)ccc2C)nc1-c1ccccc1	-10.2%	10.1%	?	-0.5%	-13.6%	39.8µM*
COC[C@H]1CCCN1C(=O)CC[C@@H]1CNC(=O)[C@@H]2C[C@H](NCc3ccc(N(C)C)cc3)CN12	·	·	·	67.1%	·	·
CCCc1cc2c(-c3ccccc3)cc(=O)oc2cc1OCc1ccc(C(=O)O)o1	44.7µM*	?	-19.5%[11.4 µM]	?	-29.4%	?
CCOc1ccc(/C=C2\SC(=S)N(CC(=O)Nc3ccccn3)C2=O)cc1	?	27.7%	-13.0%	-1.4%	3.8%	-35.7%
O=C(NC(=O)c1csnn1)Nc1ccccc1Cl	89.1µM*	26.8%	-16.0%	?	2.9%	-20.5%
COc1cc(/C=N/Nc2ccc(F)cc2F)cc(OC)c1OC	1.78µM*	-3.3%	-3.8%	?	5.6%	-35.5%
COc1ccc(-n2c(CCc3ccccc3)n[nH]c2=S)cc1	-117.5%	9.1%	11.2µM*	?	-9.9%	-33.8%
CCCN(Cc1nnc(-c2ccccc2Cl)o1)C(=O)c1ccc(F)cc1Cl	·	·	·	-30.4%	·	·
